# The sample as a whole holds a higher share of hits than the screen did.
# IDE exosite inh – insulin-degrading enzyme (human) exo-site inhibition; 17,000 tested, 6.3% active; AID 1259349; P14735; purified IDE, FL-6b probe fluorescence polarization; active compounds read low; z-score at 20 µM;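 active = z-score of -3 or lower, meaning strong loss of probe binding signal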;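 also: His-tagged human IDE residues 42-1019 made in E. coli with 30 nM FL-6b probe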
# Target sequence (P14735 42-1019 limits assumed): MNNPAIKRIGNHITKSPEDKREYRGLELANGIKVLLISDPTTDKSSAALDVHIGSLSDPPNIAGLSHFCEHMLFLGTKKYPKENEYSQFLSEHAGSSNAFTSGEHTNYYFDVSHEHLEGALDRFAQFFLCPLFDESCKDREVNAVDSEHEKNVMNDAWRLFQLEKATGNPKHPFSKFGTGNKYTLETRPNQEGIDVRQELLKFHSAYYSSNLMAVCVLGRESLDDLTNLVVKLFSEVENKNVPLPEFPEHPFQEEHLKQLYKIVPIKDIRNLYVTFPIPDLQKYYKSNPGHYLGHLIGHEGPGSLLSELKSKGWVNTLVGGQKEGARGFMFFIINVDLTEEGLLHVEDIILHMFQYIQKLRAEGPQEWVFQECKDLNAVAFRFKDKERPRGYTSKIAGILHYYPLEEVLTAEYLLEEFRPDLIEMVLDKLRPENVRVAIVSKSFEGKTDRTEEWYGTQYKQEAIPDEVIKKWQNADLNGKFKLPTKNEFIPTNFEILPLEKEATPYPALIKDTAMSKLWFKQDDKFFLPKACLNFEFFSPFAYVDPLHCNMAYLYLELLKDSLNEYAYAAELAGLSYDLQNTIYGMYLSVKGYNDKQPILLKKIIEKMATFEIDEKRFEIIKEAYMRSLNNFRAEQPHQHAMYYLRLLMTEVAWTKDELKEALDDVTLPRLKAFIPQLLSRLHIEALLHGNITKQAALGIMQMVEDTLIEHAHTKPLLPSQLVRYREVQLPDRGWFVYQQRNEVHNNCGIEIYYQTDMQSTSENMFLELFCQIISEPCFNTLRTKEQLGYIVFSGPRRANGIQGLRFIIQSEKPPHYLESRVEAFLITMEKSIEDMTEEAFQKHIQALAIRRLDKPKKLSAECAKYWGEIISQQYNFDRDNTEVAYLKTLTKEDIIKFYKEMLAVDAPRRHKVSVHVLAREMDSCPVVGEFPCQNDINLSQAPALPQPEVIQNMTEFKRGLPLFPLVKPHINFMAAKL
# An asterisk follows results filed as active.
SMILES,IDE exosite inh
COc1ccc(C#Cc2ccc([C@@H]3[C@@H](CO)N4CCCCN(C(=O)c5ccncc5)C[C@H]34)cc2)cc1,1.71
CCS(=O)(=O)N(C)C[C@@H]1N[C@H](CO)[C@@H]1c1ccc(C#CC(C)C)cc1,0.716
COc1ccc2c3c(n(C)c2c1)[C@H](CO)N(C(=O)C1CCCC1)CC31CN(C(=O)CC2CC2)C1,-1.06
C[C@H](CO)N1C[C@H](C)[C@@H](CN(C)C(=O)c2ccccc2)Oc2ncc(C#Cc3ccccc3)cc2C1=O,-2.16
N#C[C@H]1[C@H](c2ccccc2-c2ccccc2F)[C@@H](CO)N1C(=O)C1CC1,3.45
CS(=O)(=O)N1CC(=O)N2[C@H](CO)[C@@H](c3ccc(C#CC4CCCC4)cc3)[C@@H]2C1,3.71
COc1ccc(NC(=O)N2CCCCN3[C@H](CO)[C@@H](c4ccc(C5=CCCCC5)cc4)[C@H]3C2)cc1,4.14
N#C[C@H]1[C@@H](c2ccc(C#Cc3ccccc3F)cc2)[C@H](CO)N1C(=O)C1CC1,-2.19
O=C(Nc1ccc(F)cc1)N1C[C@@H]2N[C@H](C1)C2c1ccc(/C=C/c2ccccc2)cc1 (some centres undefined),0.825
N#C[C@@H]1[C@H](c2ccc(C3=CCCC3)cc2)[C@@H](CO)N1C(=O)c1cccc(F)c1,6.02
COc1cccc(-c2ccc([C@H]3[C@@H](CO)N4CCCCN(CC5CC5)C[C@H]34)cc2)c1,-5.14*
COc1ccccc1C#Cc1ccc([C@@H]2[C@H](C#N)N(C(=O)C3CCCCC3)[C@H]2CO)cc1,-6.62*
CCS(=O)(=O)N1CC(=O)N2[C@H](CO)[C@@H](c3ccc(-c4ccccc4)cc3)[C@H]2C1,3.3
CC(C)CC#Cc1ccc([C@@H]2[C@@H](CO)N3C(=O)CN(C(=O)Cc4cccnc4)C[C@@H]23)cc1,5.18
COc1ccc2c3c(n(C)c2c1)[C@H](CO)N(CC1CC1)CC31CN(S(=O)(=O)c2cn(C)cn2)C1,-2.15
CCC(=O)N1[C@H](CNC(=O)COC)[C@H](c2ccc(-c3ccccc3)cc2)[C@@H]1CO,-2.81
CC(C)C(=O)Nc1ccc2c(c1)C(=O)N(C)[C@@H]1CC[C@@H](CC(=O)NCCc3ccccc3)O[C@@H]1CO2,-0.651
Cc1ccccc1-c1ccc([C@H]2[C@H]3CN(C(=O)Nc4ccc(F)cc4)CC(=O)N3[C@H]2CO)cc1,-6.97*
CCN1CC(=O)N2[C@H](C1)[C@@H](c1ccc(-c3ccccc3F)cc1)[C@@H]2CO,-2.61
Cc1ccccc1-c1ccc([C@@H]2[C@H](CO)N3CCCCN(S(=O)(=O)Cc4ccccc4)C[C@@H]23)cc1,-4.71*
OC[C@@H]1[C@H](c2ccc(C#Cc3ccccc3F)cc2)[C@H]2CN(Cc3cncnc3)CCCCN12,-9.68*
COc1cccc(-c2ccc([C@@H]3[C@H]4CN(C(=O)c5ccncc5)CC(=O)N4[C@H]3CO)cc2)c1,-10.8*
CS(=O)(=O)N1CCCCN2[C@@H](CO)[C@H](c3ccc(C#Cc4ccccn4)cc3)[C@@H]2C1,-3.9*
COc1ccc(NC(=O)N2CCCCN3[C@H](C2)[C@@H](c2ccc(-c4ccccc4C)cc2)[C@@H]3CO)cc1,-4.12*
O=C(c1ccccc1)N1CC(=O)N2[C@H](CO)[C@@H](c3ccc(C#Cc4ccccc4)cc3)[C@@H]2C1,-0.2
SMILES,IDE exosite inh
COc1cccc(-c2ccc([C@@H]3[C@H](CO)N4CCCCN(S(=O)(=O)c5cn(C)cn5)C[C@@H]34)cc2)c1,-10.7*
COCC#Cc1ccc([C@@H]2[C@@H](C#N)N(C(=O)Cc3ccccc3)[C@@H]2CO)cc1,0.44
CC(C)NC(=O)N1CCCCN2[C@@H](CO)[C@@H](c3ccc(C#CC4CC4)cc3)[C@@H]2C1,-1.13
O=C(c1cccc(F)c1)N1CC(=O)N2[C@H](C1)[C@H](c1ccc(-c3ccccc3)cc1)[C@@H]2CO,3.68
O=C(c1ccc(F)cc1)N1CC(=O)N2[C@H](CO)[C@H](c3ccc(C#Cc4ccc(F)cc4)cc3)[C@H]2C1,0.988
O=C1CNC[C@H]2[C@H](c3ccc(C4=CCCC4)cc3)[C@H](CO)N12,1.79
O=C(Nc1ccccc1F)N1CC(=O)N2[C@H](C1)[C@H](c1ccc(C#CC3CCCC3)cc1)[C@@H]2CO,1.81
C/C=C/c1ccccc1[C@@H]1[C@@H](C#N)N(C(=O)c2cccnc2)[C@@H]1CO,1.12
Cc1ccccc1-c1ccc([C@H]2[C@H]3CN(C(=O)CN4CCOCC4)CCCCN3[C@H]2CO)cc1,-2.21
O=C(CN1CCOCC1)N1CCCCN2[C@H](CO)[C@@H](c3ccc(/C=C/c4ccccc4)cc3)[C@H]2C1,-9.26*
Cc1ccccc1S(=O)(=O)N1CC(=O)N2[C@H](CO)[C@@H](c3ccc(C#CC4CC4)cc3)[C@H]2C1,1.35
CCCNC(=O)N(Cc1cccnc1)C[C@H]1N[C@H](CO)[C@@H]1c1ccccc1,-1.27
CO[C@H]1CN(C)C(=O)c2cc(NS(=O)(=O)c3ccc(Cl)cc3)ccc2OC[C@H](C)N(C(=O)NC(C)C)C[C@@H]1C,1.59
CC(C)C#Cc1ccc([C@H]2[C@H](CO)N3C(=O)CN(C(=O)NC4CCCC4)C[C@@H]23)cc1,-1.02
CCC(=O)N1[C@H](CO)[C@H]2c3ccccc3N(C(=O)Nc3ccc(Cl)cc3)C[C@H]21,-0.852
COc1cccc(-c2ccc(C3[C@H]4CNC[C@@H]3N4C(=O)Nc3ccc(C(F)(F)F)cc3)cc2)c1 (some centres undefined),2.09
COc1ccc(S(=O)(=O)Nc2ccc3c(c2)CC(=O)N([C@@H](C)CO)C[C@H](C)[C@@H](CN(C)C(=O)Nc2c(C)noc2C)O3)cc1,1.53
C/C=C/c1ccc([C@@H]2[C@@H](CO)N(C(C)=O)[C@H]2CN(CCC)C(C)=O)cc1,4.83
CNC[C@H]1OCCCC[C@H](C)Oc2ccc(NS(=O)(=O)c3ccc(F)cc3)cc2C(=O)N([C@@H](C)CO)C[C@H]1C,0.98
OC[C@H]1[C@@H](c2ccc(/C=C/c3ccccc3)cc2)[C@@H]2CN(Cc3cccnc3)CCCCN12,-4.4*
COCC(=O)N1[C@H](CO)[C@@H]2c3ccccc3N(C)C[C@@H]21,2.52
CC(=O)N1CCCCN2[C@H](CO)[C@@H](c3ccc(-c4ccccc4)cc3)[C@H]2C1,-0.767
CCCC#Cc1ccc([C@@H]2[C@@H](CO)N3C(=O)CN(C(=O)c4ccc(F)cc4)C[C@H]23)cc1,-0.198
CCCC#Cc1ccc([C@@H]2[C@H](C#N)N(C(=O)C3CCCC3)[C@H]2CO)cc1,4.71
C/C=C/c1ccc([C@H]2[C@H](CO)N3C(=O)CN(C(=O)c4cnccn4)C[C@@H]23)cc1,3.67
SMILES,IDE exosite inh
COc1cccc(-c2ccc([C@H]3[C@@H](CO)N4CCCCN(CC5CC5)C[C@@H]34)cc2)c1,-0.176
CO[C@@H]1CN(C)C(=O)c2cc(NC(=O)Nc3cccc(Cl)c3)ccc2OC[C@H](C)N(C(=O)Nc2c(C)noc2C)C[C@H]1C,-0.446
N#C[C@H]1[C@@H](c2ccccc2C2=CCCC2)[C@@H](CO)N1C(=O)C1CCC1,2.64
N#C[C@H]1[C@H](c2ccc(C#Cc3ccc(F)cc3)cc2)[C@H](CO)N1C(=O)C1CC1,4.37
COc1ccccc1-c1ccc([C@@H]2[C@@H](CO)N(C(=O)C3CC3)[C@H]2C#N)cc1,-7.82*
Cc1ccccc1-c1ccc([C@H]2[C@H]3CN(C(=O)c4cccnc4)CC(=O)N3[C@H]2CO)cc1,-1.95
COc1ccc(C#Cc2ccc([C@@H]3[C@@H](CO)N4C(=O)CN(C(=O)Nc5ccccc5F)C[C@H]34)cc2)cc1,2.24
COc1ccc2c3c(n(C)c2c1)[C@H](CO)N(C(=O)C1CCOCC1)CC31CCN(C(=O)c2ccncc2)CC1,-0.192
OC[C@@H]1[C@H](c2ccc(C#CC3(O)CCCC3)cc2)[C@H]2CN(Cc3cccnc3)CCCCN12,-0.696
COc1ccc2c3c(n(C)c2c1)[C@@H](CO)N(C(=O)CN(C)C)CC31CCN(Cc2cncnc2)CC1,-1.02

# Screening results: PubChem, Broad Institute
